In article PMC10812921, “Transcriptional Coactivator BOB1 (OBF1, OCA-B) Modulates the Specificity of DNA Recognition by the POU-Domain Factors OCT1 and OCT2 in a Monomeric Configuration”:

Assays:
POU1 (OCT1 POU domain) = POU1 (OCT1 POU domain) (human, UniProt P14859 260-458); test: EMSA-SELEX-seq; no BOB1; 20 mM Tris-HCl pH 7.6, 140 mM NaCl, 10% glycerol, 0.5 mM EDTA, 0.05% Triton X-100, 0.1 mg/mL BSA, 0.1 mg/mL poly(dI-dC), 5 mM DTT, room temperature, 20 min; high values mean tight binding; conditions: protein: recombinant; dsDNA, one strand shown
Sequence of POU1 (OCT1 POU domain) (P14859 260-458): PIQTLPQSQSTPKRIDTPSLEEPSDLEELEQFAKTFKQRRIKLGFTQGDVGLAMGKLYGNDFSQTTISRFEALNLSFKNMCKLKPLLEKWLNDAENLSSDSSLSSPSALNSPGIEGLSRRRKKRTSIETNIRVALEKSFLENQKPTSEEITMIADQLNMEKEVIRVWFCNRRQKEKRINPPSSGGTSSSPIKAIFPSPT
Summary of the method: (§1)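 After expression in E. coli BL21, tagged POU-domain proteins were purified under denaturing conditions and then renatured. Each binding reaction held 30 ng protein and 300 ng of a PCR-amplified double-stranded random 35-nt library in 20 μL Tris–HCl pH 7.6 binding buffer, with or without 28 ng coactivator protein, for 20 min at RT. Bands holding complexes were cut from native 6% PAGE, eluted and PCR-amplified across four rounds, and the output was Illumina-sequenced. The value given for binding preference is the share, in percent, of sequenced 8-mers fitting a motif pattern.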

POU2 (OCT2 POU domain) = target: T1, POU2 (OCT2 POU domain) (human, UniProt P09086 175-386); test: as above; conditions: protein: recombinant; dsDNA, one strand shown
T1 sequence: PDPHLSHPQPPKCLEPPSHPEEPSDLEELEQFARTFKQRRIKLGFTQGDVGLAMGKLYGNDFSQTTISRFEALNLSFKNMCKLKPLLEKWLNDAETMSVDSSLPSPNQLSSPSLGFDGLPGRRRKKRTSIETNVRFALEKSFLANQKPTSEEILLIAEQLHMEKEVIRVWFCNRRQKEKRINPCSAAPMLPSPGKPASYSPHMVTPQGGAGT
Summary of the method: as §1

[1] = target: POU1 (OCT1 POU domain);BOB1 (OBF1, OCA-B) (human;human, UniProt P14859;Q16633 260-458;1-256, |); test: EMSA-SELEX-seq; with BOB1 (ternary complex band); 20 mM Tris-HCl pH 7.6, 140 mM NaCl, 10% glycerol, 0.5 mM EDTA, 0.05% Triton X-100, 0.1 mg/mL BSA, 0.1 mg/mL poly(dI-dC), 5 mM DTT, room temperature, 20 min; high values mean tight binding; conditions: protein: recombinant;recombinant; copies: 1;1; dsDNA, one strand shown
Summary of the method: as §1

[2] = target: T2, POU2 (OCT2 POU domain);BOB1 (OBF1, OCA-B) (human;human, UniProt P09086;Q16633 175-386;1-256, |); test: as above; conditions: protein: recombinant;recombinant; copies: 1;1; dsDNA, one strand shown
T2 sequence 1: T1 sequence
T2 sequence 2: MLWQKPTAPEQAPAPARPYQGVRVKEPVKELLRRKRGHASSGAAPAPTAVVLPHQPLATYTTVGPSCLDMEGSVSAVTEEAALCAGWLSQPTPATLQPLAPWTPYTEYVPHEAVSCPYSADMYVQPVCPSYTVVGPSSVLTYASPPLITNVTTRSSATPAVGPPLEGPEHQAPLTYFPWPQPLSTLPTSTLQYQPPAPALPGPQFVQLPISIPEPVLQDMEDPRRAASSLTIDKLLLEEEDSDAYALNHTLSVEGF
Summary of the method: as §1

For ACTAAAAT, the binding signal (POU1 (OCT1 POU domain)) was 0.0805 % of ANNNNAAN 8-mers, the binding signal (POU2 (OCT2 POU domain)) was 0.0714 % of ANNNNAAN 8-mers and the binding signal [1] was 0.0663 % of ANNNNAAN 8-mers. For the same sequence, the binding signal [2] was 0.0528 % of ANNNNAAN 8-mers.
ATTCCAAC was tested, and the binding signal (POU1 (OCT1 POU domain)) was 0.0339 % of ANNNNAAN 8-mers, the binding signal (POU2 (OCT2 POU domain)) was 0.0432 % of ANNNNAAN 8-mers and the binding signal [1] was 0.0269 % of ANNNNAAN 8-mers. The binding signal [2] was 0.0223 % of ANNNNAAN 8-mers.
AACATAAT was tested, and the binding signal (POU1 (OCT1 POU domain)) was 0.134 % of ANNNNAAN 8-mers, the binding signal (POU2 (OCT2 POU domain)) was 0.174 % of ANNNNAAN 8-mers and the binding signal [1] was 0.0515 % of ANNNNAAN 8-mers. The binding signal [2] was 0.071 % of ANNNNAAN 8-mers.
AAGAAAAG was tested, and the binding signal (POU1 (OCT1 POU domain)) was 0.0732 % of ANNNNAAN 8-mers, the binding signal (POU2 (OCT2 POU domain)) was 0.0633 % of ANNNNAAN 8-mers and the binding signal [1] was 0.0905 % of ANNNNAAN 8-mers. For the same sequence, the binding signal [2] was 0.0652 % of ANNNNAAN 8-mers.
AGAGGAAT was tested, and the binding signal (POU1 (OCT1 POU domain)) was 0.0828 % of ANNNNAAN 8-mers, the binding signal (POU2 (OCT2 POU domain)) was 0.115 % of ANNNNAAN 8-mers and the binding signal [1] was 0.0652 % of ANNNNAAN 8-mers. For the same sequence, the binding signal [2] was 0.0859 % of ANNNNAAN 8-mers.
In the case of AACACAAA, the binding signal (POU1 (OCT1 POU domain)) is reported as 0.0454 % of ANNNNAAN 8-mers, the binding signal (POU2 (OCT2 POU domain)) is reported as 0.0443 % of ANNNNAAN 8-mers and the binding signal [1] is reported as 0.0648 % of ANNNNAAN 8-mers. For the same sequence, the binding signal [2] was 0.0438 % of ANNNNAAN 8-mers.
With AGTATAAC the binding signal (POU1 (OCT1 POU domain)) was 0.0278 % of ANNNNAAN 8-mers, the binding signal (POU2 (OCT2 POU domain)) was 0.0328 % of ANNNNAAN 8-mers and the binding signal [1] was 0.0226 % of ANNNNAAN 8-mers. For the same sequence, the binding signal [2] was 0.0248 % of ANNNNAAN 8-mers.
With AAGCGAAT the binding signal (POU1 (OCT1 POU domain)) was 0.0538 % of ANNNNAAN 8-mers, the binding signal (POU2 (OCT2 POU domain)) was 0.0541 % of ANNNNAAN 8-mers and the binding signal [1] was 0.0531 % of ANNNNAAN 8-mers. The binding signal [2] was 0.0429 % of ANNNNAAN 8-mers.
ATTGGAAG was tested, and the binding signal (POU1 (OCT1 POU domain)) was 0.0309 % of ANNNNAAN 8-mers, the binding signal (POU2 (OCT2 POU domain)) was 0.0547 % of ANNNNAAN 8-mers and the binding signal [1] was 0.0371 % of ANNNNAAN 8-mers. For the same sequence, the binding signal [2] was 0.0438 % of ANNNNAAN 8-mers.
ATGATAAA was tested, and the binding signal (POU1 (OCT1 POU domain)) was 0.104 % of ANNNNAAN 8-mers, the binding signal (POU2 (OCT2 POU domain)) was 0.131 % of ANNNNAAN 8-mers and the binding signal [1] was 0.0644 % of ANNNNAAN 8-mers. For the same sequence, the binding signal [2] was 0.0619 % of ANNNNAAN 8-mers.
With ACGCGAAG the binding signal (POU1 (OCT1 POU domain)) was 0.0172 % of ANNNNAAN 8-mers, the binding signal (POU2 (OCT2 POU domain)) was 0.0121 % of ANNNNAAN 8-mers and the binding signal [1] was 0.0168 % of ANNNNAAN 8-mers. The binding signal [2] was 0.0239 % of ANNNNAAN 8-mers.
With ATACAAAA the binding signal (POU1 (OCT1 POU domain)) was 0.144 % of ANNNNAAN 8-mers, the binding signal (POU2 (OCT2 POU domain)) was 0.0857 % of ANNNNAAN 8-mers and the binding signal [1] was 0.195 % of ANNNNAAN 8-mers. The binding signal [2] was 0.105 % of ANNNNAAN 8-mers.
For ATAATAAG, the binding signal (POU1 (OCT1 POU domain)) was 0.182 % of ANNNNAAN 8-mers, the binding signal (POU2 (OCT2 POU domain)) was 0.258 % of ANNNNAAN 8-mers and the binding signal [1] was 0.094 % of ANNNNAAN 8-mers. The binding signal [2] was 0.126 % of ANNNNAAN 8-mers.
ACGCTAAC was tested, and the binding signal (POU1 (OCT1 POU domain)) was 0.0118 % of ANNNNAAN 8-mers, the binding signal (POU2 (OCT2 POU domain)) was 0.0121 % of ANNNNAAN 8-mers and the binding signal [1] was 0.0133 % of ANNNNAAN 8-mers. For the same sequence, the binding signal [2] was 0.0157 % of ANNNNAAN 8-mers.
